Most compounds without a hit are left out; they make up all but 3.5% or so of the library.
BoNT-A LC inh2: inhibitors of Botulinum neurotoxin A light chain protease; inhibition, % at 10 µM; 360,000 tested, 0.17% active; AID 588499; multiplex microsphere protease substrate cleavage, flow cytometry; further: plate controls were buffer without enzyme for full effect and enzyme alone for no effect
Autofluor counter: counter-screen for toxin protease inhibitors: compound fluorescence; compound autofluorescence counterscreen, microsphere flow cytometry; active compounds read high; fluorescence intensity (no concentration beside the values); 360,000 tested, 3.1% active; AID 624483; in the data active means fluorescence intensity above about 16000; inconclusive means no clear call, values can overlap the other calls
3CLpro inhibitor: SARS-CoV 3CLpro protease inhibition. P0C6X7. recombinant SARS-CoV 3CLpro, quenched FRET peptide cleavage. inhibition, % at 6 µM. 290,000 tested, 0.14% active. AID 1706; in the data active means inhibition above about 12%
BoNT-F LC inh: blocks Botulinum neurotoxin F light chain protease | inhibition, % at 10 µM | Multiplex microsphere protease cleavage assay, flow cytometry | 360,000 tested, 0.22% active; in the data active means inhibition above about 35%, passing the limit was not always enough; inconclusive means no clear call, values can overlap the other calls; further: plate controls were buffer without enzyme for full effect and enzyme alone for no effect
Anthrax LF prot: blocks Bacillus anthracis lethal factor protease. P15917. multiplex microsphere protease cleavage assay, LF. inhibition, % at 10 µM. 360,000 tested, 0.12% active. AID 588501; further: plate controls were buffer without enzyme for full effect and enzyme alone for no effect
Target sequence (P15917 whole entry, looked up): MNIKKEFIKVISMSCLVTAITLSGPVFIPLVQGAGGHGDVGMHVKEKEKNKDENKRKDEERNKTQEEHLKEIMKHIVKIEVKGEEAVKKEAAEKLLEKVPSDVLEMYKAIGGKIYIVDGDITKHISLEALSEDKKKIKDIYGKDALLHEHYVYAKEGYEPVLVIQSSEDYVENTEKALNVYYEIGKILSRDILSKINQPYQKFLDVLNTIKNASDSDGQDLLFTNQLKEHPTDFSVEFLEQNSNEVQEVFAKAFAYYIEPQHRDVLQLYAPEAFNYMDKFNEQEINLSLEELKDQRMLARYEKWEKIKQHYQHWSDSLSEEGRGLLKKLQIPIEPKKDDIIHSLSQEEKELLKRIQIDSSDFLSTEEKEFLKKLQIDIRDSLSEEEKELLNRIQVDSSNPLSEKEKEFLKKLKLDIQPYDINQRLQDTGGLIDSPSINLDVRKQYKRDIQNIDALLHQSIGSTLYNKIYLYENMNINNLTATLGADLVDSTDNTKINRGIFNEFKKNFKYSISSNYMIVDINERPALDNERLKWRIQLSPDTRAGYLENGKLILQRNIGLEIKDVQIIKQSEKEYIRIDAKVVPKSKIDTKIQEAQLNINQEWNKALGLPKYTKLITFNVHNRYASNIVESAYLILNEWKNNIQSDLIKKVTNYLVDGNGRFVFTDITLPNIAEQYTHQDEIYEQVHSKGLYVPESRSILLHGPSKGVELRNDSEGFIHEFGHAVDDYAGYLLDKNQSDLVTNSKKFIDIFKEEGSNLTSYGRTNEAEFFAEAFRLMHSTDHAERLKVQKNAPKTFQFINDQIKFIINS
Numbers without * were called inactive; ? = inconclusive; . = no result given. Unless noted, no stated cut-off is given here; in the data, active means inhibition above about 30%; inconclusive means no clear call, values can overlap the other calls; inactive means below that.

SMILES	BoNT-A LC inh2	Autofluor counter	3CLpro inhibitor	BoNT-F LC inh	Anthrax LF prot
Cc1cccc(-n2nc3c(c2NC(=O)c2ccc(S(=O)(=O)N4CCOCC4)cc2)CSC3)c1C	?	23238*	-6.2	-0.5	0.7
COc1ccc2[nH]c(=O)c(CN(C(=O)c3cccnc3)c3cc(C)ccc3C)cc2c1	-17.1	18114*	0.8	-82.3	-22.3
COc1ccc(Cn2nnnc2C(c2cc3cccc(C)c3[nH]c2=O)N2CCN(C)CC2)cc1 (configuration not stated)	-0.6	3345	-5.0	-5.7	-8.0
C=C(C)COc1ccc2oc(C)c(C(=O)OCCOC)c2c1	?	24480*	-1.0	-4.2	-4.5
COc1ccc(Cl)cc1C(=O)CSc1nnnn1C	0.2	4333	2.2	7.7	-0.6
NC(=O)c1cc(N2C(=O)C3CC=CCC3C2=O)ccc1N1CCCCC1 (configuration not stated)	0.7	23233*	1.3	-0.9	3.0
O=C(COc1cc2oc(=O)c3c(c2cc1Cl)CCC3)NCCN1CCOCC1	0.2	5407	1.8	3.0	-1.2
C/C(=N\NC(=O)Cc1ccc(Cl)cc1)c1ccc(F)cc1	0.9	4072	1.9	35.2*	-0.2
O=S(=O)(c1ccc(-c2csc(-c3cccnc3)n2)cc1)N1CCCCC1	0.4	22447*	2.7	-1.5	-4.3
O=C1CC(C(=O)N(c2cccc(F)c2)C(C(=O)NC2CCCC2)c2ccccn2)CS1 (configuration not stated)	0.3	11376	-0.4	-5.6	-4.1
O=C(CCCCn1c(=S)[nH]c2ccsc2c1=O)NCc1ccco1	-1.0	16657*	-0.4	-4.1	-9.1
CCOc1ccccc1/C=C(\C#N)C1=CCCC1	2.1	3721	0.1	-0.9	4.8
COc1ccc(OC)c2c1C(=O)c1ccccc1C2=O	.	.	-0.1	.	.
Cc1ccccc1NC(=O)/C=C/c1cccc(C(F)(F)F)c1	1.0	9831	1.1	0.9	3.8
CC(=O)N1N=C(c2cccs2)CC1c1cccc([N+](=O)[O-])c1 (configuration not stated)	-0.4	3336	-0.1	5.0	-7.9
COc1cccc(-n2nnc3c(=O)n(CC(=O)NC4CCCC4)cnc32)c1	1.0	20217*	7.2	0.2	0.4
CCn1c(SCC(=O)Nc2ccc(N3CCOCC3)cc2)nnc1-c1ccc(OC)cc1	-0.8	11161	1.6	-12.8	-3.1
Cc1nn(C)cc1/C=N/O	9.1	16844*	1.1	12.2	-9.4
Cc1nn2c(=O)cc(CSCC(=O)Nc3ccccc3F)nc2s1	0.0	5161	-0.8	0.4	4.0
Cc1cc(OCc2nnc(SCC(=O)O)n2-c2ccccc2)ccc1Cl	1.7	4361	-3.5	13.7	-5.4
Cn1c(SCC(=O)N/N=C/c2ccc([N+](=O)[O-])s2)nnc1-c1ccccc1	0.8	2414	2.3	-7.7	-2.0
Cc1nnc(SCCOC(N)=O)n1C	8.9	20927*	-1.8	7.9	1.3
Cc1ccc(C)c(S(=O)(=O)NCc2ccncc2)c1	-0.1	3790	-2.4	2.8	-1.4
O=C(COC(=O)C12CC3CC(CC(Br)(C3)C1)C2)Nc1ccc2[nH]c(=O)[nH]c2c1	1.3	5603	.	-2.5	1.2
CC(C)(C)C1CCC(=NNc2ncc(C(F)(F)F)cc2Cl)CC1 (configuration not stated)	?	22794*	0.9	-2.4	-1.1
SMILES	BoNT-A LC inh2	Autofluor counter	3CLpro inhibitor	BoNT-F LC inh	Anthrax LF prot
O=C(NNC1=NCCCCC1)c1ccccc1	1.5	22558*	-0.2	1.8	-0.4
O=C(Nc1ccc(N2CCOCC2)cc1)c1ccc(Cl)nc1	0.0	3377	6.5	-11.4	-2.2
CCCCOC(=O)Nc1ccc(N2CCOCC2)cc1	?	20906*	-6.1	-4.9	-5.5
O=C(NCC1CCCO1)C(c1ccc(F)cc1)N(C(=O)Cn1nnc(-c2ccc(F)cc2)n1)c1cccc(O)c1 (configuration not stated)	-0.4	3388	10.6	0.1	-0.7
CCOC(=O)C(=CNc1ccc(Cl)cn1)C(=O)OCC	0.4	5193	1.8	0.7	6.5
CC(CCc1ccc(O)cc1)NC1c2ccccc2-c2ccccc21 (configuration not stated)	0.0	3665	3.0	?	5.6
C/C(=N\S(=O)(=O)c1ccc(C)cc1)N1CCN(S(=O)(=O)c2ccccc2)C1C(C)C (configuration not stated)	1.0	22111*	5.2	1.9	3.4
C/C(=N\N1CCN(c2ccccc2)CC1)c1ccccc1O	-0.9	3246	-6.7	16.7	-9.9
COc1ccc(-n2nc(C(=O)NCC(=O)N3CCN(c4ccccn4)CC3)c3ccccc3c2=O)cc1	?	22175*	4.4	-0.2	-1.7
CC(=O)c1cc(F)c(N2CCN(c3ccc([N+](=O)[O-])cc3F)CC2)cc1C	-2.2	20270*	0.4	-3.6	-5.5
O=C(CCSc1nnc2ccccn12)Nc1ccc(F)cc1	-0.1	23399*	0.5	1.8	1.1
Cc1ccc(C(=O)NNC(=O)c2ccc(S(=O)(=O)N3CCOCC3)cc2)cc1	-0.9	3594	2.5	-14.1	5.4
CCCCN1CNC(=S)N(c2cc(C)ccc2C)C1	0.1	21773*	1.1	-1.6	-0.3
COC(=O)Cc1c[nH]c2cccc(OCC(O)CN(Cc3ccc([N+](=O)[O-])cc3)C(C)(C)C)c12 (configuration not stated)	-3.0	24016*	4.9	-8.9	-5.5
Cc1n[nH]c(C)c1N1C(=O)c2cccc3c(N4CCCCCC4)ccc(c23)C1=O	15.6	20898*	-27.4	33.1	-6.3
CCCCn1c(=O)c(C(=O)c2ccccc2)nc2ccccc21	-6.7	21629*	0.5	-7.0	-1.2
CC(C)CC(=O)Nc1ccc(C(=O)NN2C(=O)c3ccccc3C2=O)cc1	-1.0	1966	2.7	-2.6	-1.8
Cc1ccc(CCNC(=O)C2CCCN(S(=O)(=O)c3c(C)noc3C)C2)cc1 (configuration not stated)	0.9	4180	0.4	18.7	1.8
CCOC(=O)c1c(C)n(C)c2ccc(OCC(O)CN(CC)CC)cc12 (configuration not stated)	-0.4	5998	-6.6	-12.1	2.9
CC12CCC(C(=O)Nc3cccnc3)(CC1=O)C2(C)C (configuration not stated)	1.1	4581	2.1	20.8	-0.7
CNC(=O)NC1CCCc2ccccc21 (configuration not stated)	0.6	23281*	-1.5	1.4	-2.1
CC(C)(C)NC(=O)CSc1nc(-c2ccccc2)c(-c2ccccc2)[nH]1	0.1	23364*	3.3	0.5	-13.4
CCOc1ccc(CN2CCN(Cc3cnc(N4CCOCC4)s3)CC2CCO)cc1 (configuration not stated)	-1.0	3571	0.3	0.9	-3.8
CCc1cc(=O)oc2cc(OCC(=O)OC)c(Cl)cc12	?	22235*	-4.3	-0.1	-0.8
COc1cccc2c1C(=O)c1ccc3ccccc3c1C2=O	34.0*	2360	3.2	27.6	28.0
C/C(=N\NC(=O)c1nn(C)c(C)c1Br)c1ccc(NC(=O)c2ccoc2C)cc1	0.1	2229	1.8	-0.7	0.1
